The record followed here is PubChem BioAssay AID651957 (The Scripps Research Institute Molecular Screening Center, 2012).

Out of some 370,000 compounds screened, about 620 (0.17%) were called active. The sample holds actives, similar compounds and a random draw of the others, so the mix is not that of the screen. A number with no mark means an inactive call.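 The calls were made as follows: active = inhibition above the mean inhibition of all tested compounds plus 3 SD, set per campaign (cut at about 52% in these data); inactive = the rest.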

This assay deals with Nuclear receptor coactivator 2 (Homo sapiens) (UniProt Q15596). The assay can be described thus: decrease of SRC2 fusion reporter luminescence – cell-based, SRC2 inhibitor project, primary screen (AID 651957).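 Also: 0% = DMSO treated cells and 100% = cells given Gossypol at 36 µM.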 The note with it: HEK293 GAL4-SRC2 luciferase reporter, at 9 µM, hits give high values.
Sequence of Nuclear receptor coactivator 2 (Homo sapiens) (Q15596 whole entry, looked up, the tested form may be a part): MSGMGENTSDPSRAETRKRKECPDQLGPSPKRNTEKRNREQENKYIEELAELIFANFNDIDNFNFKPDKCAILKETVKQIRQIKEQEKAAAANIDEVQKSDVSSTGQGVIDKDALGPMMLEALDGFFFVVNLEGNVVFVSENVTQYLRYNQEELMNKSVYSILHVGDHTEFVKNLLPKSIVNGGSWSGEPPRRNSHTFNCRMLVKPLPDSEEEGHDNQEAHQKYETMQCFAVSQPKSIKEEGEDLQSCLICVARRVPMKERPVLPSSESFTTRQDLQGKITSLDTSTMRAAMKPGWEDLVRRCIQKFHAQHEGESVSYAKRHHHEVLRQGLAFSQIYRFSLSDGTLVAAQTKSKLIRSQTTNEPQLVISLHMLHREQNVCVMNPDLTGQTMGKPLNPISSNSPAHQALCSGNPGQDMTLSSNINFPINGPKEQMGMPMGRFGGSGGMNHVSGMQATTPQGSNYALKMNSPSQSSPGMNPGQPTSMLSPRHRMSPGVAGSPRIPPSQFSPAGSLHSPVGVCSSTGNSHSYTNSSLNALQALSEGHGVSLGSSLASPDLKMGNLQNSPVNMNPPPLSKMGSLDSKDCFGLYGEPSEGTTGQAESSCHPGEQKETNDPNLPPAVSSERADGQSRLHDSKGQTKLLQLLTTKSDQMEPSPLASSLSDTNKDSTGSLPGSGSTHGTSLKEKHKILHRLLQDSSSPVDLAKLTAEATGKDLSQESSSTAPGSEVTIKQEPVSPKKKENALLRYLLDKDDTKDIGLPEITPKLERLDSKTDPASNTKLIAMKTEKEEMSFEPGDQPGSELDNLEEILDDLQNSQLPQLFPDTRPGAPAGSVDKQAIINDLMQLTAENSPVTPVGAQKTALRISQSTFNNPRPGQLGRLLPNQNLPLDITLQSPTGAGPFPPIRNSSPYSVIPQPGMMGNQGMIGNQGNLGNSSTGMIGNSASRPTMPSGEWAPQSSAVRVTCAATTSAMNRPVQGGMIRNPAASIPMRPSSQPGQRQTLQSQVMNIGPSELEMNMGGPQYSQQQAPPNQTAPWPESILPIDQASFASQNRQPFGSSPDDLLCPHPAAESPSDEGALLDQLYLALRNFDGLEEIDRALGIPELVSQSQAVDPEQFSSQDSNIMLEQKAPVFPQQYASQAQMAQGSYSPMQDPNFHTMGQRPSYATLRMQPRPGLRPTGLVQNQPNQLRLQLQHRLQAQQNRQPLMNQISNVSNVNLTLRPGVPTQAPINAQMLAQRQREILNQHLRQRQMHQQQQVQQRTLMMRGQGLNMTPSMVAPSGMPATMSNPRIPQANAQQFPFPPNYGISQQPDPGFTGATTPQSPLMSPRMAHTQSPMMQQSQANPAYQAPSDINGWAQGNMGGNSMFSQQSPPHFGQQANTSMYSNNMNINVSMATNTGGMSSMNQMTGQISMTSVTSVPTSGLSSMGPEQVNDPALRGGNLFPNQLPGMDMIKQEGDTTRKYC
For `Cc1ccc2nc(-c3ccc(Br)cc3)cn2c1`, the inhibition is 60.3% (active).

In the case of `O=C(COC(=O)c1cnccn1)Nc1cccc2ccccc12`, the inhibition is -4.93%.

Turning to `Cc1cc(Nc2ccccc2)n(C(=O)c2ccc(N)cc2)n1`, the inhibition is 62% (active).

Consider `C=CCn1c(C)cc(C2=NNC(=NCC)SC2)c1C`, for which the inhibition is 84.4% (active).

As to `Cc1cccc(CS(=O)(=O)c2ncc(Cl)c(C(=O)Nc3ccc(F)cc3)n2)c1`, the inhibition was 62.1% (active).

`CCCc1nc(SCC(=O)N2CCCC2)c2c(=O)n(C)c(=O)n(C)c2n1`: the inhibition was 2.56%.

On to `O=C(NCCC1=CCCCC1)C1CCN(S(=O)(=O)c2ccc(Cl)s2)CC1`, for which the inhibition was -18.3%.

On to `CC(=O)NCc1ccc(S(=O)(=O)NC2CCN(Cc3ccccc3)CC2)cc1`, for which the inhibition was 6.61%.

In the case of `Cc1ccc(CS(=O)(=O)CCC(=O)NC2CC2)cc1`, the inhibition is -50%.

In the case of `Nn1c(SCC(=O)Nc2ccc(S(N)(=O)=O)cc2)nnc1-c1n[nH]c2c1CCC2`, the inhibition was 10.6%.

Turning to `CC(=O)OC12CCCN(C1)/C(=C/c1ccncc1)C2` (stereo unspecified), the inhibition was 12.7%.

As to `Cc1c(C(C)c2ccccc2O)[nH]c2ccccc12` (stereo unspecified), the inhibition was -18.6%.

In the case of `O=C(OC12CC3CC(CC(C3)C1)C2)c1ccc(NCc2cc(O)ccc2O)cc1`, the inhibition was 84.2% (active).

On to `COc1ccc(S(=O)(=O)Nc2ccc(F)cc2)c(C)c1C`, for which the inhibition is -27.1%.

Consider `Cc1ccc(-n2c(SCC(=O)Nc3cccc4ccccc34)nnc2-c2ccco2)cc1`, for which the inhibition is -19.3%.

For the molecule `Cc1ccc(-n2c(SCC(=O)Nc3ccc(S(=O)(=O)Nc4nccs4)cc3)nnc2-c2ccccn2)cc1`, the inhibition was 9.13%.

Consider `COc1ccc(C(=O)Nc2ccccc2C(=O)N/N=C/c2ccc(O)c(OC)c2)cc1`, for which the inhibition is 55% (active).

Regarding `C=CCN=C1NC(c2cccc(C(F)(F)F)c2)C(C(=O)OC)=C(C)N1C` (stereo unspecified), the inhibition is -11.9%.

Take `CC1(C)CC(=O)c2sc(N)nc2C1`: the inhibition is 3.79%.

On to `Cc1cc(N2CCN(C(=O)OC(C)(C)C)C[C@H]2C)ccc1N1CCN(Cc2ccccc2)[C@H](C)C1`, for which the inhibition is -2.83%.

For `CCC(C)(C(=O)NC1CCCCC1)N(C)C(=O)c1ccc2c(c1)OCO2` (stereo unspecified), the inhibition is -11.6%.

As for `COc1ccc(NC(=O)CCCN2C(=O)C(c3ccccc3)Oc3cccnc32)cc1` (stereo unspecified), the inhibition was 2.65%.

With `CCOC(=O)C1=C(CC)Nc2ccccc2N=C1N`, the inhibition is 12.5%.

As to `Nc1[nH]c(/C=C2/CCCCC2n2[nH]c(=O)n(-c3ccccc3)c2=O)c(Cc2ccccc2)[n+]1Cc1ccccc1` (stereo unspecified), the inhibition was 12.9%.

For `CN(c1ccc2nc3ccccc3c(=O)n2n1)C1CCCCC1`, the inhibition is 72.1% (active).

As to `C#CCNC(=O)C[C@H]1C[C@@]2(C(=O)OC)C(=C[C@H](C(C)C)O[C@@H]2C2CC2)N(Cc2ccco2)C1=O`, the inhibition is 14.7%.

With `Cc1ccc(C2=CCN(C)C(=O)N2c2ccc(Cl)cc2)cc1`, the inhibition is 30.5%.

As for `NS(=O)(=O)c1ccc(CCNC(=O)CN2C(=O)c3ccccc3S2(=O)=O)cc1`, the inhibition was 1.66%.

On to `Cc1noc(C)c1S(=O)(=O)N(C)C[C@H]1OCCCC[C@@H](C)Oc2ccc(NC(=O)CCCN(C)C)cc2C(=O)N([C@H](C)CO)C[C@@H]1C`, for which the inhibition was -6.35%.

In the case of `CCOC(=O)C(C(=O)c1ccccc1)C(c1ccccc1)c1nccc2ccccc12` (stereo unspecified), the inhibition was 14.8%.

As to `CN(c1ccc(OCC(=O)OCC(=O)Nc2cccc([N+](=O)[O-])c2)cc1)S(=O)(=O)c1ccc(F)cc1`, the inhibition is 5.05%.

With `COC[C@@H]1CCCN1c1ccc2c(c1)O[C@H](C)CCN(C1CC1)S2(=O)=O`, the inhibition is 14.3%.

For `CC(C)CC(CCc1ccccc1)OS(N)(=O)=O` (stereo unspecified), the inhibition was -15.3%.

On to `CC(C)Cc1nc(Nc2ccc(S(=O)(=O)N3CCCC3)cc2)c2nnn(Cc3ccccc3)c2n1`, for which the inhibition is -14.5%.

Turning to `O=C(Nc1ccccc1Cl)/C(Cl)=C(\Cl)S(=O)c1ccccc1` (stereo unspecified), the inhibition was 85.5% (active).

On to `Cc1ccc(NC(=O)c2cc(C)nn2-c2ccccc2)c(C)c1`, for which the inhibition was 4.89%.

With `C=CC1C(OC2OC(CO)C(O)C(O)C2O)OC=C(C(=O)OC)C1CC1CC(=O)CC(CC(=O)CCc2ccc(O)cc2)O1` (stereo unspecified), the inhibition was -3.45%.

As to `Cc1ccc(CS(=O)(=O)c2ncc(Cl)c(C(=O)Nc3nnc(C)s3)n2)cc1`, the inhibition is 64% (active).

Take `O=C(NC1Cc2ccccc2C1)c1cc(COc2cccc(C(F)(F)F)c2)on1`: the inhibition was 11.1%.

For `Cc1noc(C)c1NC(=O)Nc1ccc2c(c1)C(=O)N([C@H](C)CO)C[C@H](C)[C@H](CN(C)Cc1ccncc1)OCCCC[C@@H](C)O2`, the inhibition is 5.48%.

In the case of `C[C@H]1CCC/C=C/C(=O)c2c(O)cc(O)cc2CC(=O)O1`, the inhibition was 64.6% (active).

Regarding `CCCC[C@H]1C2CC(OC(=O)NCc3ccccc3)C(C2)[C@H]2CCCCN21` (stereo partly specified), the inhibition was -8.24%.

With `O=c1oc2ccccc2cc1-c1cn(-c2ccccc2)c(=S)[nH]1`, the inhibition was 80.4% (active).

For `CC(=O)Nc1ccc(S(=O)(=O)N2CCCC2C(=O)O)cc1` (stereo unspecified), the inhibition was 10.5%.

For `COc1cc(C(=O)Nc2cc(C(F)(F)F)ccc2N2CCOCC2)ccc1O`, the inhibition is -7.29%.

Take `COc1ccc2c(c1)CN1CN(CCc3ccccc3)S(=O)(=O)CC21` (stereo unspecified): the inhibition was 5.4%.

In the case of `Cc1ccc(NC(=O)CCOc2ccccc2)cc1S(=O)(=O)Nc1ccccc1Cl`, the inhibition is 9.26%.

`O=C(c1ccco1)N(Cc1nc2ccccc2c(=O)[nH]1)C1CCCC1`: the inhibition is 2.27%.

`CCOC(=O)C1=C(C)NC2=C(C(=O)CC(C)(C)C2)C1c1ccc2c(c1)OCO2` (stereo unspecified): the inhibition was 11.6%.

As for `O=S1(=O)c2c(NCc3ccco3)cccc2Oc2ccccc2CN1Cc1cn(Cc2cccc(C(F)(F)F)c2)nn1`, the inhibition is 4.32%.

Turning to `O=C(COC(=O)CN1C(=O)C2CCCCC2C1=O)Nc1ccc(F)c(F)c1F` (stereo unspecified), the inhibition was -13.3%.

`Cc1ccc(-c2cn3cc(C)ccc3n2)cc1`: the inhibition is 72.6% (active).

For the molecule `COC(=O)[C@]12C[C@H](CC(=O)N3CCN(C(=O)C4CC4)CC3)C(=O)N(CCC3=CCCCC3)C1=C[C@H](C(C)C)O[C@@H]2C1CC1`, the inhibition was -0.28%.

Regarding `CC(C)(C)c1ccc(Oc2ccc(N)cc2)cc1`, the inhibition was 92% (active).

`COC(=O)c1ccc(CN2C(=O)[C@]3(OCCC=C[C@H]3C)c3c(Br)cccc32)cc1`: the inhibition is 4.53%.

Regarding `Cc1nc(-c2ccccc2)cn2c1nc1ccccc12`, the inhibition is 7.57%.

For `O=C(CSc1nnc(-c2ccccn2)n1-c1ccccc1)Nc1ccc2cn[nH]c2c1`, the inhibition was -5.6%.

In the case of `O=C(NCc1ccccn1)[C@@H]1CCCN1C(=O)[C@@H]1CCCN1C(=O)c1ccccc1`, the inhibition is -0.2%.

Consider `Cc1ccc2oc(=O)c3cnn(CC(=O)N(Cc4ccco4)C4CCCCC4)c3c2c1`, for which the inhibition was -25.6%.

Take `CC1CCC(N2CC(=O)N(Cc3ccc4c(c3)OCO4)C(c3ccc(F)cc3)C2=O)CC1` (stereo unspecified): the inhibition was 3.66%.

Turning to `COc1ccc(OC)c(NC(=O)c2cc(-c3cc(F)ccc3OCC3CCCO3)n[nH]2)c1` (stereo unspecified), the inhibition is 75.3% (active).
